# GLP-1R agonist: qHTS of GLP-1 Receptor Agonists; Glucagon-like peptide 1 receptor (Homo sapiens), P43220; Potency, µM (titrated, usually from 45.6 µM), for inactives: at the top dose activation, usual class: activators; AID 624172, 2012; actives 0.007% (n = 380,000); HEK293 GLP-1R CRE-luciferase, luminescence, 4-6 h; cells express a hypersensitive GLP-1R form; also: % of control where 0% means no effect
# Target sequence (P43220 whole entry, looked up): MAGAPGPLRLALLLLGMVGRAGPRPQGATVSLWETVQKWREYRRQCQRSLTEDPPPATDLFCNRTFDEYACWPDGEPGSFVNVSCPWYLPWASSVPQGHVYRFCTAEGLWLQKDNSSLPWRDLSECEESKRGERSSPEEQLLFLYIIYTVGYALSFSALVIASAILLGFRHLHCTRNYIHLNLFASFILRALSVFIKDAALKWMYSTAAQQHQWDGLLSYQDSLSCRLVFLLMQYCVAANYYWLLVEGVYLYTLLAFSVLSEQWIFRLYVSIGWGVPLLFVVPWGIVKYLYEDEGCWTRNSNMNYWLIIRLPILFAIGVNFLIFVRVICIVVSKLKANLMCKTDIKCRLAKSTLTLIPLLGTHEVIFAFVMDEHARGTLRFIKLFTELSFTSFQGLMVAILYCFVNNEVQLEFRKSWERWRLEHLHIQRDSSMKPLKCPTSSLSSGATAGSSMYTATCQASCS
# GLP1R cytotox: qHTS of GLP-1 Receptor Inverse Agonists: Cytotox Screen; actives 0.13% (n = 410,000); Potency, µM (highest dose often 38.3 µM), for the others: top-dose activity change, negative = inhibition, actives largely listed as inhibitors; HEK293 cAMP-luciferase reporter cells, luminescence, 24 h; AID 624418, 2012;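 also: loss of luciferase light is scored as toxicity; % is scaled to controls: 0 for no effect and ±100 for the full control effect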
#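 Luminescence readout: signal drop marks cytotoxicity. Plated cells grew 12 h at 37 °C, 5% CO2, received 23 nL compound for 24 h, then got luciferase reagent, read after 12 min at RT.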
# GLP1R inv ag: qHTS of GLP-1 Receptor Inverse Agonists (Inhibition Mode); Glucagon-like peptide 1 receptor (Homo sapiens), P43220; HEK293 GLP-1R CRE-luciferase, luminescence, 24 h; GLP-1R form is constitutively active; Potency, µM (series often up to 38.3 µM), for the others: top-dose activity change, negative = inhibition, hits mostly inhibitors; actives 1.6% (n = 410,000); AID 624417, 2012; also: % is scaled to controls: 0 for no effect and ±100 for the full control effect; nearly all actives have a fitted effect of over 55% in size
#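 Constitutively active GLP-1R drives a cAMP-responsive luciferase in stably transfected HEK293 cells; test compounds are added after overnight (12 h) attachment and left 24 hr, and signal loss in luminescence marks inhibition.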
# BRCA1 expr up: qHTS Assay to Identify Small Molecule Activators of BRCA1 Expression; MCF7-BRCA1-FFLuc reporter, luminescence, 48 h; response scale: scaled: vehicle 0%, 10 µM genistein 100%; Potency, µM (top dose mostly 46.1 µM), for the others: at the highest dose activation, actives largely listed as activators; actives 1.1% (n = 380,000); also: nearly all actives have a fitted effect of over 80% in size
#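 MCF7-BRCA1-FFLuc cells, 2000/well in phenol-red-free MEM, attached 2 h then treated 48 h at 37 C. Luciferase luminescence read 15 min after reagent; normalized to genistein maximum activation (10microM) and DMSO, concentration-response fitted.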
# Active calls of the source: *; ? = inconclusive; nt = no result shown; ! = not active in a repeat; [ ] = another dose, or the depositor's remark. Hits are enriched below; roughly 2.6% of the tested compounds scored in any of these assays. Calls follow the shape of the dose curve; as a rule, active = well fitted curve in the direction sought with a large enough effect; inconclusive = small, poorly fitted or top-dose-only effect, or another doubt; inactive = no such curve, though single readings can be large; an effect the other way counts as inactive or inconclusive. Potency is read from the fitted curve at half-maximal effect.
SMILES,GLP-1R agonist,GLP1R cytotox,GLP1R inv ag,BRCA1 expr up
CCCCNC(=S)N/N=C/C1=CCC2CC1C2(C)C (stereo not drawn),-1%,7%[1.53 µM],?,-26%
CC(C)Cn1c(N)c(C(=O)COC(=O)CC23CC4CC(CC(C4)C2)C3)c(=O)n(C)c1=O,-22%,-18%,2.8µM*,-53%
COc1cc(OC)c(NC(c2nnc(-c3ccccc3)o2)c2ccc(F)cc2Cl)cc1Cl (stereo not drawn),nt,1%,?,nt
O=C1Nc2ccccc2-n2nnnc2C1N1CCN(C(=O)C2CCCO2)CC1 (stereo not drawn),nt,-4%,23%,nt
CCCC(=O)Nc1ccc(NC(=O)c2cccc(OC)c2)cn1,8%,4%,-11%,-1%
Nc1nc(-c2ccccc2Cl)cs1,0%,2%,-13%,10µM*
CCCCN1C(=O)C(=O)N(c2ccccc2)C1=S,5%,1%,6%,5µM*
Cc1cccc(C)c1NC(=O)C1(C)CN(S(C)(=O)=O)CC(=O)N1Cc1ccc2c(c1)OCO2 (stereo not drawn),nt,2%,26%,nt
O=C(Nc1cccc(Cl)c1)Nc1cc(S(=O)(=O)N2CCCCC2)ccc1Cl,2%,-30%,2.8µM*,-65%
CCN(Cc1ccccc1)c1ccccc1,18%,-5%,3%,0%
O=C(CC1N=C2c3ccccc3N=C(SCC(=O)Nc3cccc(Cl)c3)N2C1=O)NCc1cccs1 (stereo not drawn),nt,-1%,10%,nt
CCOc1cc(CNC(=O)c2ccc(Cn3c(=O)c4cccn4c4cccnc43)cc2)ccc1OC,nt,2%,16%,nt
O=C(CN1CCN(c2ccccc2)CC1)N1N=CCC1c1ccccc1 (stereo not drawn),2%,18%,-13%,-4%
O=C(CNc1ccc(Br)cc1)Nc1ccc(S(=O)(=O)N2CCCC2)cc1,-15%,-27%,10µM*,-25%
CCc1ccc(CN2CCC(C(=O)Nc3ccc(Oc4ccccc4)nc3)CC2)o1,15%,-10%,8.9µM*,-4%
COc1cccc(CNC(=O)CN(c2cc(C)cc(C)c2)S(=O)(=O)c2c(C)noc2C)c1,0%,1%,10µM*,0%
N#CC1=C2C=Cc3ccccc3N2CCCC1=O,21%,0%,31%,2.5µM*
C[N+](C)(CCCCCC[N+](C)(C)C1c2ccccc2-c2ccccc21)C1c2ccccc2-c2ccccc21,-5%,nt,nt,nt
Nc1c(-c2nc(-c3ccccc3Cl)no2)nnn1-c1ccccc1F,nt,0%,6%,nt
Cc1cccc(NS(=O)(=O)c2ccc3[nH]c4c(c3c2)CCCCCC4)c1,nt,?,8.9µM*,nt
Cc1nc(N)nc(N)c1CCCc1ccc(Cl)c(Cl)c1,11%,-30%,7.1µM*,-16%
CCCc1cnc2c(c1SCC(=O)Nc1ccccc1F)c(=O)n(C)c(=O)n2C,nt,27%,20%,nt
Cc1ccc(S(=O)(=O)N2C[C@H]3C(=O)C[C@@H](c4ccc(Cl)cc4)N(S(=O)(=O)c4ccccc4C)[C@H]3C[C@H]2c2ccccc2)cc1,-3%,-10%,?,1%
COc1ccccc1C1CC(c2ccc(NS(C)(=O)=O)cc2)=NN1C(=O)c1ccccc1 (stereo not drawn),5%,6%,-20%,-3%
O=C(c1ccc(NS(=O)(=O)c2ccc(F)cc2)cc1)N1CCN(c2ccccc2O)CC1,9%,-5%,7%,-23%
SMILES,GLP-1R agonist,GLP1R cytotox,GLP1R inv ag,BRCA1 expr up
O=C1/C(=C/c2ccc(Cl)cc2)SC(=S)N1CCC(=O)N1CCCCC1CCO (stereo not drawn),-4%,?,?,-58%
CC(C)(C)OC(=O)N(Cc1ccccc1)Cc1cccc(OCc2cccc(NC(=O)C3CC3)c2)c1,0%,12%,10µM*,-52%
O=C(NC1CCCCCC1)C(=S)NCc1ccccc1,2%,-1%[7.66 µM],-15%[7.66 µM],11µM*
CNC(=S)NN=C(C)CCCC(C)=NNC(=S)NC,-4%,1.8µM*,?,-25%
O=C(CSc1ccccc1)NC1CCCCCC1,-3%,-17%,-25%,?
CCOC(=O)C1CCCN(C(=O)Cn2ncn3c(cc4sc(CC)cc43)c2=O)C1 (stereo not drawn),nt,-12%,?,nt
COc1ccccc1C(=O)Nc1ccc(OCC(=O)N2CC(C)CC(C)C2)cc1 (stereo not drawn),-5%,4%,10µM*,9%
C/C(=N\NC(=O)COc1cccc(C)c1)c1ccc2ccccc2c1O,0%,1%,1.1µM*,-46%
CCn1nnc(NC(=S)NC(=O)c2ccc(-c3cccc(Cl)c3)o2)n1,-1%,5µM*,-22%,17%
C[C@@H]1CCCCO[C@@H](CN(C)Cc2ccc(Cl)c(Cl)c2)[C@@H](C)CN([C@H](C)CO)C(=O)c2cc(NC(=O)CCC(F)(F)F)ccc2O1,1%,-22%,2.8µM*,-61%
O=C(NCc1ccc(F)cc1)c1cc2c(=O)n3ccccc3nc2s1,nt,7%,5%,nt
CCC(=O)Nc1ccc(C(=O)Nc2cccc(C)n2)cc1,0%,-4%,9%,2.5µM*
N/C(=N\OC(=O)COc1ccccc1)c1ccncc1,20%,1%,5%,13µM*
O=C(NCc1ccc(F)cc1)c1ccccc1OCc1ccccc1,20%,4%,10µM*,5%
COc1ccc(NS(=O)(=O)c2cc3c(cc2C)N(C)CCO3)cc1,11%,-3%,?,-8%
CCCCCCSc1ccc([C@H]2N[C@@](CC(C)C)(C(=O)OC)[C@H]3C(=O)N(CC)C(=O)[C@@H]23)cc1,9%,-16%,-7%,8%
CCc1ccccc1NC(=O)CCc1c(C)nc2cc(-c3ccccc3)nn2c1C,1%,-11%,4%,7%
O=C(NC1CCCC1)c1cnn2c1NC(=C1CC1)C=C2C(F)F,nt,nt,nt,-17%
O=C(NCC1CCCO1)c1ccc2c(c1)N(Cc1ccc(Cl)cc1)CCS2 (stereo not drawn),8%,-17%,10µM*,-53%
COCCSc1nnc(NC(=O)C2CC(=O)N(C3CCCC3)C2)s1 (stereo not drawn),6%,-3%,13%,15%
O=C(CS(=O)(=O)c1cccc2nsnc12)Nc1ccccc1Cl,-4%,3%,7%,11%
CCOC(=O)c1cnc(Nc2nc3ccccc3o2)nc1CSc1nnc(C)s1,0%,?,0%,5µM*
FC(F)(F)c1ccc(C2[C@H]3CN(Cc4cccnc4)[C@H](c4ccccc4)C34CC2(c2cccnc2)C4)cc1 (stereo partly drawn),-4%,?,11µM*,-67%
COC(=O)CCNC(=O)c1ccc2nc(Cc3ccc(OC)c(OC)c3)oc2c1,18%,7%,34%,?
CC(C)CCNC(=O)[C@H](CSCc1ccccc1)N1Cc2ccccc2C1=O,9%,-9%,?,-8%
